Assay [1] can be described thus: qHTS profiling for inhibitors of Plasmodium falciparum proliferation (AID 504749).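 For activity, negative = inhibition: 0% = DMSO vehicle and full inhibition = artemisinin control.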 Note: nearly all actives have a fitted effect of over 60% in size. To be noted: P. falciparum in erythrocytes, SYBR Green DNA, 72 h. The method, boiled down:
(§1)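 SYBR Green fluorescence (ex 485 nm, em 535 nm) reports parasite DNA after 72 h compound exposure of infected red cells at 0.3% parasitemia, 2.5% hematocrit; signal normalized to 0.29 uM artemisinin and vehicle wells.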

The test system of assay [2] is 3D7. The assay is described as above. To be noted: P. falciparum in erythrocytes, SYBR Green DNA, 72 h; series mostly up to 28.7 µM. Summed up:
as §1

Assay [3] relates to 7G8. Described as above. To be noted: P. falciparum in erythrocytes, SYBR Green DNA, 72 h; series mostly up to 28.7 µM. Summed up: as §1
The test system of assay [4] is AA1029. The description is as above. To be noted: P. falciparum in erythrocytes, SYBR Green DNA, 72 h; series mostly up to 28.7 µM. Summed up: as §1
Assay [5] deals with AS120. The description is as above. The following applies: P. falciparum in erythrocytes, SYBR Green DNA, 72 h; series mostly up to 28.7 µM. The method, boiled down: as §1
The subject of assay [6] is ATS189. Described as above. The following applies: P. falciparum in erythrocytes, SYBR Green DNA, 72 h; series mostly up to 28.7 µM. Summed up:
as §1

Assay [7] concerns ATS95. The assay is described as above. To be noted: P. falciparum in erythrocytes, SYBR Green DNA, 72 h; series mostly up to 28.7 µM. Summed up:
as §1

For assay [8], the system named is C2A. Described as above. The following applies: P. falciparum in erythrocytes, SYBR Green DNA, 72 h; series mostly up to 28.7 µM. The method, boiled down:
as §1

Assay [9] concerns CP185. The description is as above. The following applies: P. falciparum in erythrocytes, SYBR Green DNA, 72 h; series mostly up to 28.7 µM. The method, boiled down: as §1
Assay [10] concerns CP191. The description is as above. The following applies: P. falciparum in erythrocytes, SYBR Green DNA, 72 h; series mostly up to 28.7 µM. The method, boiled down:
as §1

Assay [11] has as its system CP192. The description is as above. The following applies: P. falciparum in erythrocytes, SYBR Green DNA, 72 h; series mostly up to 28.7 µM. The method, boiled down: as §1
In assay [12] the test system is CP194. The assay is described as above. The following applies: P. falciparum in erythrocytes, SYBR Green DNA, 72 h; series mostly up to 28.7 µM. Summed up: as §1
Assay [13] concerns CP201. The assay is described as above. The following applies: P. falciparum in erythrocytes, SYBR Green DNA, 72 h; series mostly up to 28.7 µM. Summed up: as §1
Assay [14] concerns CP203. The assay is described as above. The following applies: P. falciparum in erythrocytes, SYBR Green DNA, 72 h; series mostly up to 28.7 µM. The method, boiled down: as §1
The test system of assay [15] is CP211. Described as above. The following applies: P. falciparum in erythrocytes, SYBR Green DNA, 72 h; series mostly up to 28.7 µM. The method, boiled down:
as §1

[16] abbreviates: at 28.7 µM (top of the series), parasite line A.
Where [17] appears, read: at 28.7 µM (top of the series), parasite line B.

Results filed as inconclusive are left out. A number with no mark means an inactive call. Activity calls are given as the source filed them. Calls come from the whole dose curve; as a rule, active = well fitted inhibition curve with a large enough effect; inconclusive = small, poorly fitted or top-dose-only effect; inactive = flat fitted curve, though single readings scatter.
Potency is the fitted concentration of half-maximal effect.

As for `CC1=C(/C=C/C(C)=C/C=C/C(C)=C/C=C/C=C(C)/C=C/C=C(C)/C=C/C2=C(C)C(=O)CCC2(C)C)C(C)(C)CCC1=O`, the activity, negative = inhibition is -4.18% in [1] (setting [16]) and 4.39% in assay [1] (setting [17]). For the same compound, the Potency entry in [2], in assay [3], in [4], in assay [5], in assay [6] and in assay [7] was “inactive” throughout. Besides, the Potency result in [8], in assay [9], in assay [10], in assay [11], in assay [12] and in assay [13] was “inactive” throughout. Besides, the Potency entry in assay [14] and in [15] was “inactive” in each case.
`Nc1c(Br)cc(Br)cc1CNC1CCC(O)CC1` (configuration not stated): the activity, negative = inhibition in [1] (setting [16]) is 8.81%; in assay [1] (setting [17]) it was -8.99%. Besides, the Potency entry in assay [2], in assay [3], in [4], in assay [5], in [6] and in assay [7] was “inactive” in each case. Further, the Potency entry in assay [8], in assay [9], in assay [10], in assay [11], in assay [12] and in assay [13] was “inactive” each time. Also, the Potency result in [15] is “inactive”.
For the compound `CCC(=O)NCCC1CCc2ccc3c(c21)CCO3` (configuration not stated), the activity, negative = inhibition in assay [1] (setting [16]) is 6.95%; in [1] (setting [17]), 0.538%. For the same compound, the Potency result in assay [2], in assay [3], in assay [4], in assay [5], in assay [6] and in assay [7] was “inactive” each time. The Potency entry in [8], in assay [9], in assay [10], in assay [11], in assay [12] and in assay [13] was “inactive” each time. In addition, the Potency result in assay [15] is “inactive”.
Consider `O=C(O)CCC(=O)C(=O)O`, for which the results for the activity, negative = inhibition in [1] (setting [16]) and in assay [1] (setting [17]) were 2.78% and 9.14%, respectively. The Potency entry in [2], in assay [3], in assay [4], in [5], in [6] and in [7] was “inactive” each time. The Potency result in assay [8], in assay [9], in assay [10], in assay [11], in assay [12] and in [13] was “inactive” in each case. In assay [15], the Potency entry was “inactive”.
For `CC(C(=O)O)c1ccc(N2Cc3ccccc3C2=O)cc1` (configuration not stated), the activity, negative = inhibition in assay [1] (setting [16]) was 8.3%; in assay [1] (setting [17]), 10.3%. Moreover, the Potency entry in assay [2], in [3], in assay [4], in [5], in [6] and in [7] was “inactive” throughout. For the same compound, the Potency entry in assay [8], in assay [9], in assay [10], in [11], in [12] and in [13] was “inactive” throughout. Besides, the Potency result in assay [15] was “inactive”.
Turning to `CC1(C)S[C@@H]2[C@H](NC(=O)[C@@H](NC(=O)N3CCNC3=O)c3ccccc3)C(=O)N2[C@H]1C(=O)O`, the activity, negative = inhibition was 9.18% in assay [1] (at 12.8 µM (top of the series), parasite line A) and -0.988% in assay [1] (at 12.8 µM (top of the series), parasite line B). Also, the Potency result in assay [2], in assay [3], in assay [4], in [5], in [6] and in assay [7] was “inactive” throughout. In addition, the Potency entry in assay [8], in assay [9], in assay [10], in [11], in [12] and in [13] was “inactive” each time. The Potency result in assay [15] is “inactive”.
Take `CCCC(=O)Nc1ncnc2c1ncn2C1OC2COP(=O)(O)OC2C1OC(=O)CCC` (configuration not stated): the activity, negative = inhibition in [1] (setting [16]) was 6.84%; in assay [1] (setting [17]), -4.45%. The Potency result in [2], in assay [3], in assay [4], in assay [5], in [6] and in assay [7] was “inactive” each time. The Potency result in [8], in [9], in [10], in assay [11], in assay [12] and in assay [13] was “inactive” each time. For the same compound, the Potency result in assay [15] was “inactive”.
Consider `CCCCCCCCCCCCCC[n+]1ccc(C)cc1`, for which the Potency in [1] (parasite line A) is 2510 nM (active); in assay [1] (parasite line B) it was 5620 nM (active); in assay [2], 2510 nM (active); in assay [3] it was 1120 nM (active); in assay [4] it was 3980 nM (active); in assay [5] it was 3550 nM (active). In addition, the Potency was 5620 nM (active) in assay [6]; 2820 nM (active) in assay [7]; 3160 nM (active) in assay [8]; 5010 nM (active) in [9]; 2820 nM (active) in assay [10]; 4780 nM (active) in assay [11]. Besides, the values for the Potency in assay [12], in assay [13] and in [15] were 4260 nM (active), 4780 nM (active) and 3380 nM (active), respectively.
`Nc1ncnc2c1ncn2[C@@H]1O[C@H](COP(=O)(O)OP(=O)(O)OP(=O)(O)O)[C@@H](O)[C@H]1O`: the results for the activity, negative = inhibition in assay [1] (setting [16]) and in [1] (setting [17]) were 19.4% and 9.47%, respectively. Also, the Potency entry in [2], in assay [3], in assay [4], in assay [5], in assay [6] and in assay [7] was “inactive” in each case. Moreover, the Potency entry in assay [8], in assay [9], in assay [10], in [11], in [12] and in assay [13] was “inactive” throughout. Besides, in [15], the Potency entry was “inactive”.
As for `CCNC(=O)[C@@H]1CCCN1C(=O)[C@H](CCCN=C(N)N)NC(=O)[C@H](CC(C)C)NC(=O)[C@@H](Cc1c[nH]c2ccccc12)NC(=O)[C@H](Cc1ccc(O)cc1)NC(=O)[C@H](CO)NC(=O)[C@H](Cc1c[nH]c2ccccc12)NC(=O)[C@H](Cc1cnc[nH]1)NC(=O)[C@@H]1CCC(=O)N1`, the Potency in [1] (parasite line A) is 4470 nM (active); in [1] (parasite line B), 5620 nM (active); in assay [2], 7080 nM (active); in assay [3], 1120 nM (active); in assay [4], 3160 nM (active); in assay [5] it was 4470 nM (active). The Potency is 8910 nM (active) in [6]; 4470 nM (active) in assay [7]; 7080 nM (active) in assay [8]; 11200 nM (active) in [9]; 7940 nM (active) in assay [10]; 9530 nM (active) in assay [11]. In addition, the Potency in assay [12] is 7570 nM (active); in assay [13], 15100 nM (active); in [15] it was 6750 nM (active).
As for `CCCCCCCCCCCC[n+]1ccc2ccccc2c1`, the Potency in assay [1] (parasite line A) is 794 nM (active); in assay [1] (parasite line B), 501 nM (active); in [2] it was 1120 nM (active); in assay [3], 316 nM (active); in assay [4], 1260 nM (active); in assay [5], 1410 nM (active). Moreover, the Potency in assay [6] is 1000 nM (active); in assay [7] it was 2000 nM (active); in [8], 708 nM (active); in [9], 562 nM (active); in assay [10], 562 nM (active); in assay [11], 601 nM (active). In addition, the Potency in assay [12] was 1200 nM (active); in assay [13] it was 1690 nM (active); in assay [14] it was 849 nM (active); in [15] it was 675 nM (active).
`CO[C@H](C(=O)[C@@H](O)[C@@H](C)O)C1Cc2cc3cc(O[C@H]4C[C@@H](O[C@H]5C[C@@H](O)[C@H](O)[C@@H](C)O5)[C@@H](O)[C@@H](C)O4)c(C)c(O)c3c(O)c2C(=O)[C@H]1O[C@H]1C[C@@H](O[C@H]2C[C@@H](O[C@H]3C[C@](C)(O)[C@H](O)[C@@H](C)O3)[C@H](O)[C@@H](C)O2)[C@H](O)[C@@H](C)O1` (some centres not stated): the Potency in [1] (parasite line A) is 112 nM (active); in assay [1] (parasite line B), 251 nM (active); in [2], 112 nM (active); in [3], 44.7 nM (active); in assay [4], 112 nM (active); in assay [5], 141 nM (active). Also, the Potency in assay [6] is 158 nM (active); in assay [7], 126 nM (active); in [8], 224 nM (active); in [9], 199 nM (active); in assay [10], 178 nM (active); in assay [11], 2130 nM (active). Moreover, the figures for the Potency in assay [12], in assay [13] and in assay [15] were 2690 nM (active), 2130 nM (active) and 2130 nM (active), respectively.

Values taken from PubChem BioAssay (NCATS).
